Among all 16,000 compounds or so, about 5,700 (36%) were called active. Another 24% or so got no clear call; they are omitted. Calls come from the whole dose curve; as a rule, active = well fitted curve in the direction sought with a large enough effect; inconclusive = small, poorly fitted or top-dose-only effect, or effect the other way; inactive = no such curve, though single readings can be large or run the other way. This is one part of the list.
Molecular target: Cytochrome P450 1A2 (Homo sapiens) (UniProt P05177)
Assay: Cytochrome panel assay with activity outcomes
Settings: recombinant CYP, pro-luciferin dealkylation, luminescence, p450-cyp1a2; series mostly up to 57.1 µM; activity, negative = inhibition: at the top concentration
% is set by controls: 0 for no effect and ±100 for the full control effect.

Chain of Cytochrome P450 1A2 (Homo sapiens) (P05177 whole entry, looked up): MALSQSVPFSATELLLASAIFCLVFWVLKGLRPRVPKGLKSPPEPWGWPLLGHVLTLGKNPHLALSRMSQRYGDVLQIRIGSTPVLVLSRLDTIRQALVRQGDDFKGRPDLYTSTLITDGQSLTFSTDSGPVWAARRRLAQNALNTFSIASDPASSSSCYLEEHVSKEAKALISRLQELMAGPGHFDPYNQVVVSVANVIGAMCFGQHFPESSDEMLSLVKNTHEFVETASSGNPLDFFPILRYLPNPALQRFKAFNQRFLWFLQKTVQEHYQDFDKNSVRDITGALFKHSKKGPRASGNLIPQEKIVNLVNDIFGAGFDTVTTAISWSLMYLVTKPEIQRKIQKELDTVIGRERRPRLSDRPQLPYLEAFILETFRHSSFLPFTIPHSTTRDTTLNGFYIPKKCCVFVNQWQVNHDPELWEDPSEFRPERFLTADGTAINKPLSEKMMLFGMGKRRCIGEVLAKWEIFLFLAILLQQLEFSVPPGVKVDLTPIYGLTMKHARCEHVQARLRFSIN

Compound	AC50	activity, negative = inhibition
Cc1ccc(N=CC2=C(O)CC(c3ccco3)CC2=O)cc1 (configuration not stated)	25.1 µM (active)	–
Cc1ccc(/C(O)=C2/C(=O)C(=O)N(CCCn3ccnc3)C2c2ccccn2)cc1 (configuration not stated)	–	-21% (inactive)
NC(=O)CNC(=O)[C@@H]1CC2(CC(c3cccc([N+](=O)[O-])c3)=NO2)CN1C(=O)c1ccccc1 (some centres not stated)	–	15.4% (inactive)
CCn1c(SCC(=O)N2CCOCC2)nc2oc3c(Cl)cc(Cl)cc3c(=O)c2c1=O	12.6 µM (active)	–
c1ccc2c(CSCCc3ccncc3)cccc2c1	0.178 µM (active)	–
Nc1nnnn1/N=C\c1ccc(Cl)c([N+](=O)[O-])c1	5.01 µM (active)	–
CC1(CC(=O)O)O[C@H]2CCCCC[C@H]2O1 (some centres not stated) (tested in a mixture with another compound)	–	-0.0273% [at 11.4 µM] (inactive)
CC(=O)CC(=O)[C@@]1(O)CC[C@@H]2[C@@H]3C=C(C)C4=CC(=O)CC[C@@H]4[C@H]3CC[C@]21C	–	-6.66% [at 25.6 µM] (inactive)
Cc1nc2nc[nH]n2c(=O)c1NC(=O)CC12CC3CC(CC(C3)C1)C2	–	-10.9% (inactive)
Cc1noc(C)c1C(=O)N1CCC[C@@]2(CCN(Cc3cc(C(F)(F)F)cc(C(F)(F)F)c3)C2)C1	–	16.9% (inactive)
COc1ccc(CNc2ccnc(-c3cccc(C#N)c3)n2)c(OC)c1	2.51 µM (active)	–
CCOCC(=O)Nc1c(C(=O)Nc2ccccc2OC)oc2ccccc12	0.398 µM (active)	–
Cc1n[nH]c(C)c1S(=O)(=O)N1CCOCC1	–	0.471% (inactive)
O=C(c1ccco1)N1CCC2(CC1)CN(c1ccccc1)C2	–	-12.3% (inactive)
CCCCOC(=O)c1cc2c(cn1)[nH]c1ccccc12	0.158 µM (active)	–
CC(C)N1CCN(c2ccc(OC[C@@H]3CO[C@@](Cn4cncn4)(c4ccc(Cl)cc4Cl)O3)cc2)CC1	inactive	–
Cc1ccccc1CSc1nsc(N)n1	14.1 µM (active)	–
COC(=O)c1scc(C)c1NC(=O)Cc1ccccc1	12.6 µM (active)	–
CCOc1ccc(C2=Nn3c(nnc3-c3ccco3)SC2)cc1	2 µM (active)	–
CC(=O)NCCNc1ncncc1-c1ccccc1CN(C)C	25.1 µM (active)	–
COC(=O)COc1cccc(NC(=O)c2ccc(C)cc2)c1	7.94 µM (active)	–
CCCN1C2=NCCCN2c2ccccc21	–	-19% (inactive)
CC(C)CCOc1ccc(NC(=O)C2OC3OC(C)(C)OC3C3OC(C)(C)OC23)cc1 (configuration not stated)	–	2.91% (inactive)
O=C(O)c1ccc(Sc2nnnn2-c2ccccc2)c([N+](=O)[O-])c1	–	-12% (inactive)
CCC(C(=O)c1ccccc1)N(C(=O)c1ccccc1Cl)N1C(=O)C2C3C=CC(C3)C2C1=O (configuration not stated)	–	4.91% (inactive)

Compound	AC50	activity, negative = inhibition
Cc1cc(N)c2ccccc2[n+]1CCCCCCCCCC[n+]1c(C)cc(N)c2ccccc21	inactive	–
COc1cc(C2C(C#N)=C(N)N(Nc3ccccc3)C3=C2C(=O)CC(C)(C)C3)ccc1OCc1ccccc1 (configuration not stated)	–	-22.4% (inactive)
CC(=O)N1CCC2(CCN(Cc3ccccc3)CC2)CC1	–	-1.26% (inactive)
COc1ccccc1S(=O)(=O)Nc1ccc(-c2nnc3n2CCCCC3)cc1	–	0.614% (inactive)
O=S(=O)(Nc1cccnc1Cl)c1ccc2c(c1)OCCO2	–	1.38% (inactive)
COc1ccc(-n2c(=O)c(-c3cn(C)c4ccccc34)nc3cnc(OC)nc32)cc1	–	-22% (inactive)
CCOC(=O)c1c(NC(C)=O)sc2c(OC)cccc12	0.316 µM (active)	–
CC1CCCC(C)N1C(=O)C1CC(c2ccc(F)cc2)=NO1 (configuration not stated)	–	-45.5% (inactive)
CNc1ncnc2ccc(-c3ccccc3OC)cc12	2.51 µM (active)	–
Cc1nc2cnc(Oc3cccc(Cl)c3)nc2n(CCc2ccccc2)c1=O	12.6 µM (active)	–
CNc1cc(CSC)nc(SCc2ccc(Cl)c(Cl)c2)n1	4.47 µM (active)	–
C[C@@]12C=CC(=O)C=C1CC[C@@H]1[C@@H]2[C@H](O)C[C@]2(C)[C@@H]1CC[C@]2(O)C(=O)CO	inactive	–
CN(C)c1nc(NCc2ccccc2)nc(N/N=C/c2ccc(Cl)cc2Cl)n1	–	-11.9% (inactive)
Cc1cccc(CNc2nc(-c3cccc(NS(C)(=O)=O)c3)nc3ccccc23)c1	15.8 µM (active)	–
CCOC(=O)n1c(=O)n(Cc2ccccc2Cl)c2ccccc21	4.47 µM (active)	–
CNC(=O)c1c(I)c(C(=O)NCC(=O)Nc2c(I)c(C(=O)O)c(I)c(C(=O)NCCO)c2I)c(I)c(N(C)C(C)=O)c1I	–	-10% [at 25.6 µM] (inactive)
O=C(Nc1cccc(OC(=O)c2cccnc2)c1)c1cccnc1	7.08 µM (active)	–
COCCCNC(=O)CN(c1ccc(OC)cc1)S(=O)(=O)c1ccc(NC(C)=O)cc1	–	1.37% (inactive)
CC(C)Cn1c(C(C)C)nc([N+](=O)[O-])c1S(=O)(=O)c1ccc(F)cc1	–	-26.1% (inactive)
O=C(c1ccncc1)N1CCC2(CCN(Cc3nccs3)CC2)CC1	–	-21.6% (inactive)
CCc1cc2c(NCc3ccco3)ncnc2s1	2.51 µM (active)	–
Clc1ccc([C@H](Cn2ccnc2)OCc2csc3c(Cl)cccc23)c(Cl)c1	6.31 µM (active)	–
COc1cccc(-c2cncnc2NCc2cccc(C)c2)c1	2 µM (active)	–
CC1CCN(c2ccc(S(=O)(=O)Nc3cc(C(=O)O)cc(C(=O)O)c3)cc2[N+](=O)[O-])CC1	–	-20.9% (inactive)
COc1ccccc1-c1ccc2ncnc(Nc3ccccc3)c2c1	2.51 µM (active)	–

Compound	AC50	activity, negative = inhibition
CCOC(=O)C1(S(=O)(=O)c2ccccc2)CCN(Cc2ccccc2)CC1	–	-10.4% (inactive)
COc1ccc(CCNc2nc(-c3cccnc3)cs2)cc1OC	0.355 µM (active)	–
COC(=O)C1CSC(C(=O)OC)N1C(=O)Nc1c(C)cccc1C (configuration not stated)	–	-18.8% (inactive)
CCO[P@]1(=O)OC[C@@H]2O[C@H](n3cnc4c(N)ncnc43)[C@H](O)[C@@H]2O1	–	-15.6% [at 2.29 µM] (inactive)
Cc1nc2c3cnn(-c4ccc(C)c(C)c4)c3ncn2n1	8.91 µM (active)	–
O=C(O)c1cc2ccccc2c(S(=O)(=O)O)c1O	–	6.64% [at 11.4 µM] (inactive)
CSc1cc2c(cc1C(F)(F)F)N(C(=O)Nc1cccnc1)CC2	0.000794 µM (active)	–
O=c1c(-c2cccs2)nc2cncnc2n1Cc1ccccc1	2.51 µM (active)	–
CO[C@@H]1COC(=O)C/C=C\[C@H](C)COC(=O)[C@H](C)NC(=O)C/C=C\[C@H]1C	–	-3.56% [at 11.4 µM] (inactive)
O=C(N/N=C/c1cccnc1)c1ccc([N+](=O)[O-])cc1	5.01 µM (active)	–
Cc1noc(C)c1C(=O)N1CCC2(CCCN(c3ccccc3)C2)CC1	–	4.79% (inactive)
CCCN=Cc1c(CCC)[nH]n(-c2nc3ccccc3s2)c1=O	0.562 µM (active)	–
COC(=O)N1CCC2(CC1)CN(C(c1ccccc1)c1ccccc1)C2	–	-2.53% (inactive)
Oc1cc2c(c(Cl)c1O)CCNC[C@H]2c1ccccc1	–	-20.5% (inactive)
COCCNc1ncnc2ccc(-c3ccccc3OC)cc12	2 µM (active)	–
O=S(=O)(c1ccccc1)N1CCC2(CC1)CN(C(c1ccccc1)c1ccccc1)C2	–	2.71% (inactive)
CC(=O)OC[C@@H]1O[C@H](CCO/N=C(\C)CCN2CCCc3nc(C)c(C)cc32)C=C[C@@H]1OC(C)=O	–	-5.74% [at 11.4 µM] (inactive)
COc1ccc(OCCNS(=O)(=O)c2ccc3oc4ccccc4c3c2)cc1	2.82 µM (active)	–
COc1ccc(Cc2nc3ccc(S(=O)(=O)N4CCOCC4)cc3[nH]2)cc1OC	inactive	–
CCOC(=O)N1CCN(CC(=O)c2ccc3c(c2)CCN3)CC1	–	-27.8% (inactive)
CSc1ccc(Cl)c(C(=O)NCCOc2cc(C)ccc2C(C)C)c1	2.24 µM (active)	–
CCOC(=O)c1ccc(Nc2nc(-c3cccnc3)nc3ccccc23)cc1	6.31 µM (active)	–
CC1(C)N=C(N)N=C(N)N1c1cccc(CSc2ccccc2)c1	–	-17.2% [at 2.29 µM] (inactive)
CCCCNC(=O)NC1C(NC(=O)NCCCC)N(C)C(=O)N1C (configuration not stated)	–	5.97% (inactive)
COC(=O)[C@@]1(Cc2ccccc2)[C@H]2c3cc(C(=O)N4CCCC4)n(Cc4cc(F)cc5c4OCOC5)c3C[C@H]2CN1C(=O)c1ccccc1	–	-17.1% (inactive)

Compound	AC50	activity, negative = inhibition
CCCN1CCN(C(=O)CN2C(=O)CC(C)(C)S(=O)(=O)c3ccccc32)CC1	–	-7.7% (inactive)
COc1cccc(=O)c2c(C)n(-c3cc(C)cc(C)c3)c(C)c12	10 µM (active)	–
CCCN1CNC(=S)N(c2cccc(C)c2C)C1	–	-0.257% (inactive)
COc1ccc2cc(C(=O)CCC(=O)O)ccc2c1	0.794 µM (active)	–
COc1ccc(NC(=O)COC(=O)c2c(-c3ccccc3)noc2C)cc1	12.6 µM (active)	–
COc1ccc(CNc2ncnc3ccc(-c4ccoc4)cc23)c(OC)c1	1.58 µM (active)	–
O=C(NC(Cc1ccccc1)C(=O)O)/C(=C\c1ccco1)NC(=O)c1ccc(Br)cc1 (configuration not stated)	–	-18.5% (inactive)
NS(=O)(=O)c1ccc(N=Nc2cc3ccccc3c(C(=O)O)c2O)cc1	1 µM (active)	–
CC(=O)Oc1cc(C(C)C)c(OCCN(C)C)cc1C	3.16 µM (active)	–
O=C(/C=C/c1ccc2ccccc2c1)c1ccoc1	2.24 µM (active)	–
COc1cccc(Cn2c(=O)c(-c3cc(F)cc(F)c3)nc3cnc(N(C)C)nc32)c1	–	-19.4% (inactive)
Cc1ccc(S(=O)(=O)N[C@H]2COC(=O)C/C=C\[C@H](C)[C@@H](NS(=O)(=O)c3ccc(C)cc3)COC(=O)C/C=C\[C@@H]2C)cc1	–	-10.6% [at 11.4 µM] (inactive)
C=CC1=C[C@@H](O)C2OC2C12OCCCO2 (some centres not stated)	–	-8.77% [at 11.4 µM] (inactive)
Cc1ccc(-c2ccc(CCC(=O)O)n2CC2CCCO2)cc1 (configuration not stated)	–	-27.4% (inactive)
CCCNc1[nH]c(=O)n(C)c(=O)c1N=O	–	0.913% (inactive)
CCN(CC)c1ccc(NC(=O)c2cccnc2)c(C)c1	–	-15.4% (inactive)
NC(=O)C1CCN(C(=O)CN2C(=O)c3ccccc3S2(=O)=O)CC1	–	1.85% (inactive)
O=c1c(-c2cccs2)nc2cncnc2n1Cc1ccc(F)cc1	2.51 µM (active)	–
Cn1c(=O)c(-c2ccccc2)nc2cnc(Nc3ccccc3)nc21	15.8 µM (active)	–
Cc1c(C#N)c(=O)oc2ccc3ccccc3c12	0.126 µM (active)	–
CCOC(=O)c1sc(N(Cc2ccccc2)C(=O)CN2C(=O)CN(C)C2=O)nc1C	20 µM (active)	–
COCc1nnc(NC(=O)c2ccc(S(=O)(=O)N3CCCCCC3)cc2)o1	–	-9.54% (inactive)
